PubChem BioAssay AID602438 (Sanford-Burnham Center for Chemical Genomics, 2012)
Hit rate of the full screen: of about 360,000 compounds, about 3,100 (0.86%) were called active.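 Rule for the calls: active = inhibition or corrected inhibition above about 18%, plus a signal ratio from 0.5 to 1.5 (limit read from the data, passing the limit was not always enough); inactive = the rest.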 Many of the other results were omitted from the sample, so actives are more common in it than they were.

target: Neuropilin-1 (Homo sapiens) (UniProt O14786); test: NRP-1/CendR peptide interaction modulators – biochemical, fluorescence polarization, uHTS, primary screen (AID 602438); conditions: FAM-RPARPAR peptide binding to NRP-1, fluorescence polarization; at 25 µM; hits give high values
Sequence (O14786 whole entry, looked up): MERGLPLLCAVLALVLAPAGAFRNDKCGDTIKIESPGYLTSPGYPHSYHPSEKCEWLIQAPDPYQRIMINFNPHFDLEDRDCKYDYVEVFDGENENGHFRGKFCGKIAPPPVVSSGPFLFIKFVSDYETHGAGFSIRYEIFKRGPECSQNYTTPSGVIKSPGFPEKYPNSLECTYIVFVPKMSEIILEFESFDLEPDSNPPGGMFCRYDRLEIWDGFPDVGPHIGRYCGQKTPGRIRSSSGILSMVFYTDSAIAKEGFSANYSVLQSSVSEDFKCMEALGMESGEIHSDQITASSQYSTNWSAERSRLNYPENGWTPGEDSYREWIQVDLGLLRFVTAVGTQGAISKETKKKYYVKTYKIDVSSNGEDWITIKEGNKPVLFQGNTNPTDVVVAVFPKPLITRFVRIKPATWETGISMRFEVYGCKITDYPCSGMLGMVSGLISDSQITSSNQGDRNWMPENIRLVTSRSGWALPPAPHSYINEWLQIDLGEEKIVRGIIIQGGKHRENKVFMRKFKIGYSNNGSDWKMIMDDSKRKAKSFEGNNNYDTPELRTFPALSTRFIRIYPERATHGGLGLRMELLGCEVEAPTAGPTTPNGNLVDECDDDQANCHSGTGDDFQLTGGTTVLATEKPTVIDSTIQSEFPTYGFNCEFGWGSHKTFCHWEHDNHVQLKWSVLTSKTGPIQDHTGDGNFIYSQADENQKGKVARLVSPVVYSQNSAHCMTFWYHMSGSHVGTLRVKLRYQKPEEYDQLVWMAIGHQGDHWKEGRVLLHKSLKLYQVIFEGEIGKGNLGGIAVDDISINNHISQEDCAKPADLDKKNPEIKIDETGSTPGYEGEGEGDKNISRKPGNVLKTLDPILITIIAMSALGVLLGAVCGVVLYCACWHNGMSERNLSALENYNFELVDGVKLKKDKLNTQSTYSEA

inhibition, inactive:
CN(C)c1ccc2c(=O)[nH][nH]c(=O)c2c1 11.3%
O=C(CCNC(=O)c1ccccc1Cl)NN=Cc1ccco1 10.2%
CCCc1ccc(OCc2ccc(C(=O)N/N=C/c3cccc([N+](=O)[O-])c3)o2)c(OC)c1 -4.8%
COCn1c(C(O)c2ccccc2)cc2ccccc21 (stereo not given) 8.1%
CCCCCCCCCCOC(=O)C[N+](C)(C)CC1CCCCC1O (stereo not given) 18.2%
CCCN1C2CCCC1CC(NC(=O)NC13CC4CC(CC(C4)C1)C3)C2 (stereo not given) 5.4%
O=C(c1cccc(F)c1)N1CCN(c2ccc([N+](=O)[O-])c3cccnc23)CC1 -12.9%
CCN(CC)C(=O)COc1coc(CN2CCN(Cc3ccccc3)CC2)cc1=O 0.6%
CCOc1ccc(-c2nc(C)sc2CC(=O)O)cc1 0.2%
Cc1ccccc1NC(=O)c1cc(S(=O)(=O)N2CCOCC2)cs1 15%
CCCN(CC1CC1)C(=O)COC(=O)c1ccc(C)cc1O -9.9%
C=CCNC(=O)COc1coc(CN2CCN(Cc3ccccc3)CC2)cc1=O 2%
C[C@@H]1ON(C)[C@H]2C[C@H]3c4cc(N5CCN(C)CC5)ccc4CCN3C(=O)[C@@H]12 4.7%
Cc1ccccc1CCN(CC(=O)NC1CCCCC1)C(=O)c1csnn1 -9.2%
O=c1[nH]c2ccccc2n1C1CCN(CCOc2ccccc2)CC1 -8%
Cc1ccc(C)c(N(CC(=O)NCc2ccco2)C(=O)CCC(=O)Nc2ccccn2)c1 -4.5%
COc1ccc(CNC(=O)[C@H](Cc2c[nH]c3ccccc23)NC(C)=O)cc1OC -6.3%
CCOc1cc(/C=N/NC(=O)c2ccncc2)cc(Br)c1O 2.3%
O=C(O)CSCc1ccc(C(=O)O)o1 -7.1%
COc1ccc(C(=O)NCc2ccc(Cl)cc2)cc1S(=O)(=O)N1CCCC1 4.6%
Cc1ccccc1C(=O)N1CCC(C(=O)Oc2ccc(C#N)cc2)CC1 -0.1%
COc1ccc2oc(N)c(C=O)c(=O)c2c1 13.3%
Cc1noc(C)c1CSc1nnc2ccc3ccccc3n12 10.5%
CCN(CC)P(=O)(C(NC(=O)OC)C(F)(F)C(F)(F)C(F)(F)C(F)F)N(CC)CC (stereo not given) 0.3%
CC1(C)C2CC[C@]3(C)C(CC=C4[C@@H]5C[C@@](C)(CO)CC[C@]5(C(=O)O)CC[C@]43C)[C@@]2(C)CC[C@@H]1O (stereo not given in full) -11.3%
Cc1n[nH]c(C)c1S(=O)(=O)N1CCCC(C(=O)NCC2COc3ccccc3O2)C1 (stereo not given) 6.3%
COC(=O)Nc1nc2ccc(Sc3ccccc3)cc2[nH]1 -0.3%
CCCNC(=O)c1onc(CSc2ccc(F)cc2)c1C(=O)NC(C)C 5.5%
O=C(O)C1CCCN(CCC=C(c2ccccc2)c2ccccc2)C1 (stereo not given) 1.9%
CCOC(=O)C1(Cc2ccccc2C)CCCN(C(=O)CN2C(=O)CSC2=O)C1 (stereo not given) 5.9%
CCOC(=O)c1c(C)nn(-c2ncccc2NC(=O)CCC(=O)O)c1C 21.7%
O=C(CN1C(=O)NC(Cc2c[nH]c3ccccc23)C1=O)Nc1ccccc1C(F)(F)F (stereo not given) -6.7%
CC(C)Sc1nc(N)nc2c1ncn2C1OC(CO)C(O)C1O (stereo not given) -1.6%
COc1ccc(C)cc1Nc1n[n+](-c2ccccc2)c(-c2cccc(Cl)c2Cl)s1 9.5%
N/C(=N\OC(=O)Cc1ccc([N+](=O)[O-])cc1)c1ccccn1 -0.7%
Cc1cc(C)cc(N(CC(=O)N2CC=C(c3ccccc3)CC2)S(=O)(=O)c2c(C)noc2C)c1 -1.1%
O=C(CSc1nccn1-c1cccc(F)c1)NC1CCCC1 -2.9%
Cc1cc(Cl)c2oc(C(=O)N(C)C(C)c3ccccn3)c(C)c2c1 (stereo not given) 9.3%
Cn1c(N)c(C(=O)COC(=O)/C=C/c2cccc(C(F)(F)F)c2)c(=O)n(C)c1=O 4.9%
CCc1c(N=O)c(-c2ccccc2)n(O)[n+]1[O-] 5.4%
CSCC[C@H](NC(=O)CCCn1nnc2ccccc2c1=O)C(=O)O -1.8%
Nc1nc2c(Br)ccc(Br)c2cc1C(=O)NCCc1ccccc1 6.1%
CCc1ccccc1NC(=O)CN(C)S(=O)(=O)c1ccc2c(c1)c(=O)n(C)c(=O)n2C 7.6%
COc1cccc(CNC(=O)[C@@H]2CCCN2C(=O)[C@@H]2CCCN2C(=O)c2ccccc2)c1 -6.2%
Cc1cc(Cl)c2oc(C(=O)NC(C)c3ccncn3)c(C)c2c1 (stereo not given) 1.3%
O=C1CCC/C=C\C[C@@H](CC(=O)N(CCO)Cc2ccccc2)C(=O)NCCO1 4.9%
Cc1ccc(OCC(=O)N2CCN(C(=O)c3cccnc3)CC2)cc1 6.1%
Cc1cccc(C)c1NC(=O)C1(N(C(=O)c2ccccn2)c2ccc(O)cc2)CCCCC1 -2.4%
Cc1noc(C)c1CSCC(=O)Nc1ccc(Br)cc1Cl 12.2%
O=C1Nc2ccccc2-n2nnnc2C1N1CCN(c2cccc(C(F)(F)F)n2)CC1 (stereo not given) 3.4%
Cc1n[nH]c(=O)n1-c1ccc(Oc2ccccc2)cc1 20%
N#C/C=C\Oc1ccc(Cl)cc1N -3.7%
O=C(CCN1CCCO1)N1CCCC(N2CCN(c3cccc(C(F)(F)F)c3)CC2)C1 (stereo not given) 10.2%
Cc1ccc(C=O)c([B-](F)(F)F)c1 -8.7%
COc1ccc(C2CC(c3cccs3)=NN2C(=O)CSc2nnc(N)s2)cc1OC (stereo not given) 0.7%
CCN=C1S/C(=C\c2cc(Br)ccc2OCC(=O)OCC)C(=O)N1CC -10.1%
CNc1nc(=O)n(C2CCCO2)cc1C (stereo not given) -12.3%
COc1ccccc1C(=O)COC(=O)CSCC(=O)Nc1cc(C)on1 -0.2%
O=C(/C=C/c1cccs1)NCc1cccnc1 -0.9%
CCCc1nnc(NC(=O)CCC(=O)NC2CC2)s1 -3.9%
COc1ccc(CNC(=O)C2CCN(C(=O)c3ccco3)CC2)cc1 -1%
COC(=O)c1ccc(C(=O)Nc2cc(Cl)ccc2Cl)cc1NC(=O)c1ccccc1C -6%
Cc1nc(-c2ccc(F)cc2)c(CC(=O)N(C)CC(=O)Nc2c(C)cccc2C)s1 -11.9%
Cc1ccc(OCCNC(=O)CCNS(=O)(=O)c2ccc(Br)cc2)cc1 4.5%
CC(=O)NC(Cc1ccc(F)cc1)C(=O)O (stereo not given) -13.6%
COc1cccc(C2/C(=C(/O)c3ccc(F)cc3)C(=O)C(=O)N2CCN(C)C)c1 (stereo not given) 4%
O=C(N[C@H]1CC[C@H](CC(=O)N2CCCCC2)O[C@@H]1CO)c1cccc(F)c1 -5%
O=C(NC12CC3CC(CC(C3)C1)C2)N1CCCC(CO)C1 (stereo not given) -1.5%
COC(=O)[C@@]1(Cc2ccc(F)cc2)[C@H]2c3cc(C(=O)N4CCCC4)n(C[C@H](O)CO)c3C[C@H]2CN1C(=O)c1ccccc1 -11.6%
O=[N+]([O-])c1ccc(N2CCN(c3ccc(O)cc3)CC2)c(Cl)c1 -3.9%
CCn1c(C)nc2cc(C(=O)NNS(=O)(=O)c3ccc(C)cc3C)ccc21 -7%
CCOC(=O)C1CCN(C(=O)c2ccccc2N(C)S(=O)(=O)c2ccccc2)CC1 7.6%
O=C(NCc1ccc2c(c1)OCO2)C1CCCN(S(=O)(=O)c2cccs2)C1 (stereo not given) -10.1%

inhibition, active:
COc1ccccc1OCCC(=O)OCC(=O)NCc1ccccc1 31.3%
O=C1N[C@H](Cc2c[nH]c3ccccc23)COC(=O)[C@H](Cc2ccc(F)cc2)C/C=C\C[C@H]1CC(=O)N(CCO)Cc1ccccc1 22.7%
COC(=O)Cc1nc2c(N)nc(N)nc2[nH]c1=O 26.3%
CC(=O)N1c2ccc(S(=O)(=O)N3CCC(C(=O)NC4CCCCC4C)CC3)cc2CC1C (stereo not given) 21.3%
Cc1ccc(CN(CC(=O)NC2CCCCC2)C(=O)c2csnn2)cc1 24.5%
CC1O[C@@H](OC2C(O)C(C)O[C@H](OC(=O)[C@]34CCC(C)(C)C[C@H]3C3=CCC5[C@@]6(C)CC(O)C(O[C@@H]7OC(CO)C(O)[C@@H](O)[C@@H]7O)[C@@](C)(C(=O)O)C6CC[C@@]5(C)[C@]3(CO)CC4)C2O[C@H]2OC(C)[C@@H](O[C@@H]3OCC(O[C@@H]4OC(CO)C(O)[C@H](O)C4O)[C@@H](O)[C@@H]3O)[C@H](O)C2O)C(O)C(O)C1O (stereo not given in full) 36.2%
CCOC(=O)c1[nH]c2ccc(C)cc2c1N=C(C)N(C)C 28.1%
Cc1ccc(C(=O)N/N=C\c2cc(Br)c(Br)o2)cn1 28.3%
CC(Oc1cccc(Cl)c1)C(=O)NC1CC(C)(C)NC(C)(C)C1 (stereo not given) 24.2%
CC(C)Oc1ccc(CCC(=O)NNC(=S)NCc2ccccc2)cc1 37.4%
COCCOC(=O)C1=C(C)Nc2nc(C)nn2C1c1ccccc1 (stereo not given) 36.8%
COCCNC(=O)c1ccc2c(c1)ncn2-c1ccc(C)c(Cl)c1 37.8%
O=C(CSc1nnc(-c2cccs2)n1Cc1ccco1)c1ccc2c(c1)OCO2 37.5%
Cc1ccc(OCc2nnc(NC(=O)OCC(C)C)s2)cc1 19.5%
Cc1cc2c(cc1C)N(C(=O)CN1C(=O)c3ccccc3C1=O)C(C)(C)c1ssc(=S)c1-2 23.1%
Cc1ccc(N(C(=O)CNC(=O)c2ccco2)C(C(=O)NC2CCCC2)c2ccncc2)cc1 (stereo not given) 18.5%
O=C(O)C(c1cccs1)C1(O)CCCCC1 (stereo not given) 27.7%
